Measured values: publication PMC4336329 (PLoS ONE, 2015)
Among all 310,000 compounds or so, about 14,000 (4.5%) showed an effect of 50% or more. The effect is printed as a negative number. The sample as a whole holds a higher share of strong results than the screen did.

Each molecule was assayed against human ether-à-go-go-related gene (hERG) potassium channel (human, UniProt Q12809) (assay: primary screen, population patch clamp on CHO cells stably expressing hERG; higher = less effect of the substance).
Sequence of human ether-à-go-go-related gene (hERG) potassium channel (Q12809 whole entry, looked up): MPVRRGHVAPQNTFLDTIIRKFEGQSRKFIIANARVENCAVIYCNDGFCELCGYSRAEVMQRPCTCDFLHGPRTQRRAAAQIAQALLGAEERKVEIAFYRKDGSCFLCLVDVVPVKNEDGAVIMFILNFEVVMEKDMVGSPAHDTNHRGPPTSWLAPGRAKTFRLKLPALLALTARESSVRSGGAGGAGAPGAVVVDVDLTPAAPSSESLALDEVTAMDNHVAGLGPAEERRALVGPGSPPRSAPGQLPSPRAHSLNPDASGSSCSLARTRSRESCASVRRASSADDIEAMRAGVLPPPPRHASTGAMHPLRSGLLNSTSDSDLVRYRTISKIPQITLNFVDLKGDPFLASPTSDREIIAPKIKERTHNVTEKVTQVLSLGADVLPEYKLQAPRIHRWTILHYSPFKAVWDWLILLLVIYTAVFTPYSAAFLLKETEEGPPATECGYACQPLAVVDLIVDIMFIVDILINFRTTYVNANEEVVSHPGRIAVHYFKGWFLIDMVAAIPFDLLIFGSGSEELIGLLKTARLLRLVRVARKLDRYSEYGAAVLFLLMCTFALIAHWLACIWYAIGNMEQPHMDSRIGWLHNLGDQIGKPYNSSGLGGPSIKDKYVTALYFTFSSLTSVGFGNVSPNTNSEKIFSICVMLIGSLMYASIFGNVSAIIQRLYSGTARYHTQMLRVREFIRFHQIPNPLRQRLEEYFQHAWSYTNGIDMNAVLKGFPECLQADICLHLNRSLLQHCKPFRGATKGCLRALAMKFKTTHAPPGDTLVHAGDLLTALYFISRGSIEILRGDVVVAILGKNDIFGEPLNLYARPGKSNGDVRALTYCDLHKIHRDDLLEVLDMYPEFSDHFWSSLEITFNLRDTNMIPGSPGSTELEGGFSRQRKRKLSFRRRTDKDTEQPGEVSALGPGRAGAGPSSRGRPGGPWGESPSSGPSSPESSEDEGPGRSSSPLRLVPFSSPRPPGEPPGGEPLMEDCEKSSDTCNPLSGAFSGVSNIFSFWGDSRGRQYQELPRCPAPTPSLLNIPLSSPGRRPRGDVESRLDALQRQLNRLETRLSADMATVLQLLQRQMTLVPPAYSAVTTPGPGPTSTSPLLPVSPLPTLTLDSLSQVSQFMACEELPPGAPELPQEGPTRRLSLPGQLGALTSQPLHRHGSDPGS
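Further: peak tail current of the secondary pulse compared with the same well before compound.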

Compound	hERG current change (%, negative = inhibition) at 10uM [%]
Cc1ccc(S(=O)(=O)NCCNC(C)c2ccc(Br)cc2)cc1 (centres unmarked)	-42.5
O=[N+]([O-])c1ccccc1C1Nc2cccc3cccc(c23)N1	11.8
O=S(=O)(c1ccccc1)c1nc(-c2ccccc2)oc1N1CCCC1	8.44
Cc1ccc(S(=O)(=O)N2CCC(C)CC2)c([N+](=O)[O-])c1	-12.9
Cc1noc(/C=C/N(C)C)c1S(=O)(=O)N1CCCC(C(=O)NC2CCCCC2C)C1 (centres unmarked)	-25.5
N#CCC(=O)Nc1nc(-c2ccc3c(c2)OCCO3)cs1	13.1
COc1ccc(CNCc2cc(C)c(OC)cc2C)c(OC)c1.O=C(O)C(=O)O	-54.9
CCOC(=O)c1c(-c2ccc(C)o2)csc1N	20.5
Cc1cc(OCC(O)CN)ccc1Cl (centres unmarked)	8.74
Cn1c2ccccc2c2c(C(=O)NCC3CCCO3)cn(C3CCCC3)c(=O)c21 (centres unmarked)	-0.664
CCC(C)NC(=S)N1CCN(C(c2ccccc2)c2ccccc2)CC1 (centres unmarked)	-59.6
COc1ccc(C2=NN(C(=O)CN3CCCCC3)C(c3ccc(OC)cc3)C2)cc1 (centres unmarked)	-40.1
CC(=O)c1ccc(NC(=O)CSc2ccc3nnc(-c4ccccn4)n3n2)cc1	-64.7
Nc1nc(CN2CCN(c3cccc(Cl)c3)CC2)nc(N2CCCc3ccccc32)n1	-6.96
C[C@@H](CN1C2=NC[C@H](Cc3ccc(O)cc3)N2C[C@H]1Cc1ccc(O)cc1)NC(=O)CCC1CCCCC1	-10.3
CN(C)CCCNc1nc(-c2ccccc2)c2c(c1C#N)CC(C)(C)OC2	-57.4
COc1ccc(CNC(=O)C(c2cccs2)N(C(=O)c2csnn2)C2CC2)cc1 (centres unmarked)	-12.2
Cc1nc2scc(-c3cccs3)c2c(=O)n1CC(=O)O	5.83
NS(=O)(=O)c1ccc2nc(NC(=O)c3ccncc3)sc2c1	13.9
CC(C)CCCN1CCN=C1N(C)C	8.91
Nc1c([N+](=O)[O-])c(=O)oc2ccccc12	19.1
CC1CC(C)CN(CC(O)COc2ccc3c(c2)CCC3)C1.Cl (centres unmarked)	-53.2

Compound	hERG current change (%, negative = inhibition) at 10uM [%]
CC(=O)Nc1ccc(NS(=O)(=O)c2cc(Cl)ccc2Cl)cc1	-14.8
O=C(CSc1nnc(-c2cccnc2)o1)N1CCCCC1	9.4
COc1ccccc1NC(=O)CN1CCN(CC(=O)Nc2ccccc2Cl)CC1	2.56
CC(=O)Nc1ccc(NC(=O)C(C)OC(=O)CCC(=O)c2ccc(F)cc2)cc1 (centres unmarked)	-7.13
COc1ccc(N(Cc2cc3ccccc3[nH]c2=O)S(=O)(=O)c2ccccc2)cc1	2.91
CCOc1cc(C=C(C(=O)OC)C(=O)OC)ccc1OCc1ccc([N+](=O)[O-])cc1	4.17
CC(C)C12CCC(C(=O)O)C(C1)C(=O)O2 (centres unmarked)	13.9
Cc1ccc(S(=O)(=O)N(C(=O)c2ccncc2)c2ccc(OC(=O)c3ccncc3)cc2)c(C)c1	-0.914
O=C(NC1CCCCC1)c1cc(-c2cccc(Cl)c2)on1	11.7
CCOc1ccc(S(=O)(=O)N2CCOCC2)cc1NC(=O)CSC(=S)N1CCCC1	-63
COc1ccccc1N1CCN(C(CNS(=O)(=O)c2cc(F)ccc2F)c2cccnc2)CC1 (centres unmarked)	-35
O=C(CN1C(=O)NC2(CCCc3ccccc32)C1=O)c1ccc(F)cc1 (centres unmarked)	-17
Cl.c1ccc(CCN=C2CCCc3c2[nH]c2ccccc32)cc1	-73.2
COc1cc(C(CC(=O)N2CCN(c3ccccc3)CC2)c2c(OC)cc(OC)c3ccc(=O)oc23)cc(OC)c1OC (centres unmarked)	-29
Cc1cc(C)n2nc(C)c(-c3ccc(Cl)cc3)c2n1	27.1
CC(C)c1ccc(N(C(=O)c2ccc3c(c2)OCO3)C2C=CS(=O)(=O)C2)cc1 (centres unmarked)	-66.2
CCN(CC)S(=O)(=O)c1cc(NC(=O)C2CCN(c3ncnc4sc(C)c(C)c34)CC2)ccc1Cl	23.3
Cc1ccc(CNC(=O)C2CCC(=O)N(CCc3ccc(Cl)cc3)C2)cc1 (centres unmarked)	-40.2
CCN(Cc1ccccc1)C(=O)c1ccc(N(C)S(=O)(=O)c2ccc(C)cc2)cc1	-38.7
N#CC(C#N)=Cc1cccn1-c1ccc(C(=O)O)cc1	15.5
Cc1cc(C)n(-c2cc(N3CCN(C(=O)c4ccccc4C)CC3)ccc2[N+](=O)[O-])n1	-52.7
O=C(O)CSc1ccc2nnc(-c3cccnc3)n2n1	12.2
